assay: High-throughput drug toxicity screening in the BPDCN cell line Cal-1 (AID 1224825); settings: Cal-1 BPDCN cell viability, qHTS; at 45.8 µM (top of the series) unless noted
From the text: Blastic plasmacytoid dendritic cell neoplasm (BPDCN) is a rare, aggressive and largely incurable hematologic malignancy originating from plasmacytoid dendritic cells (pDCs). Although an initial response to chemotherapy is common, BPDCN prognosis is extremely poor and most patients relapse with drug-resistant disease leading to a median overall survival of ~1 year after diagnosis. To explore novel potential therapeutic strategies in BPDCN, we performed a high-throughput drug toxicity screening in BPDCN cell liens, using of a library of 1,912 small molecules, enriched for compounds that are either approved or in early stages of development for cancer therapy.
A total of 500 exponentially growing Cal-1 cells were seeded per well in 5 uL of media (RPMI + Glutamine, without phenol red plus10% FBS and 1X Pen/Strep) into 1536-well solid white high base tissue culture treated Greiner One Bio Plates (789173-F), using a multidrop combi dispenser and a small sterile cassette. Compounds and controls totaling 23nL per well (negative control DMSO and positive control 9.2 uM Bortezomib-final) were immediately added to the plates using a 1536 head pin tool from Kalypsys. The plates were then covered with stainless steel gasket lids from Kalypsys and incubated for 48 hours at 37C under 95% relative humidity with 5% CO2. After 48 hours, the plates were removed and allowed to reach room temperature before 3 uL of Cell Titer Glo reagent (Promega) were added using an Aurora Flying Reagent Dispenser Bioraptor. The plates were then spun at 1000 rpms to remove bubbles and incubated for 15 minutes at room temperature before reading on a ViewLux using a luminescent filter with a 10 second exposure. The relative luciferase units were used to calculated percent activity using DMSO as 100% and Bortezomib as 0%.

| Structure (SMILES) | viability (% of control) |
| --- | --- |
| O=c1[nH]c(=O)n([C@H]2C[C@@H](O)[C@@H](CO)O2)cc1I | 87.5% |
| CCC(C)SSc1ncc[nH]1 (stereo not given) | 6.97% |
| Cc1csc(-c2nnc(Nc3ccc(Oc4ncccc4-c4ccnc(N)n4)cc3)c3ccccc23)c1 | 13.3% |
| C[C@@]1(c2cc(-c3cncnc3)c(F)cc2F)CCSC(N)=N1 | 13.1% |
| CC(=O)NCCC(=O)N[C@@H](CCC(N)=O)C(=O)N[C@@H](CO)C(=O)N[C@@H](CCC(N)=O)C(=O)N[C@@H](CCC(N)=O)C(=O)N[C@H](C(=O)N[C@@H](Cc1ccccc1)C(=O)N[C@]1(C)CCCCCCC=CCCC[C@@](C)(C(=O)N[C@@H](CCC(N)=O)C(=O)N[C@@H](CC(N)=O)C(N)=O)NC(=O)[C@H](CC(C)C)NC(=O)[C@H](CC(C)C)NC(=O)[C@@H](CCCNC(=N)N)NC(=O)[C@H](Cc2c[nH]c3ccccc23)NC(=O)[C@H](CC(C)C)NC(=O)[C@H](CC(N)=O)NC1=O)[C@H](C)O | 78.7% |
| O=C(O)C1=NC(C(=O)O)CC(C=CN2c3cc(O)c(OC4OC(CO)C(O)C(O)C4O)cc3CC2C(=O)O)=C1 (stereo not given) | 136% |
| C[C@@H]1C[C@H]2[C@@H]3CCC4=CC(=O)C=C[C@]4(C)[C@@]3(F)[C@@H](O)C[C@]2(C)[C@@]1(O)C(=O)CO | 55.5% |
| N#Cc1c(N(CC(=O)O)CC(=O)O)sc(C(=O)O)c1CC(=O)O | 9.17% |
| CCN1CCC(n2cc(CNc3cc(Cl)c4ncc(C#N)c(Nc5ccc(F)c(Cl)c5)c4c3)nn2)CC1 | 36.8% |
| C[C@H]1[C@H](O)O[C@@H]2O[C@@]3(C)CC[C@@H]4[C@H](C)CC[C@@H]1[C@@]24OO3 | 7.2% |
| C=C1[C@H](n2cnc3c(=O)[nH]c(N)nc32)C[C@H](O)[C@H]1CO | 8.7% |
| OCCn1cc(-c2ccc3c(c2)CCC3=NO)c(-c2ccncc2)n1 | 76.4% |
| CCC(=O)N1CCN(c2ccc(-n3c(=O)ccc4cnc5ccc(-c6cnc7ccccc7c6)cc5c43)cc2C(F)(F)F)CC1 | 20.2% |
| CN(C)CC[C@H](CSc1ccccc1)Nc1ccc(S(=O)(=O)NC(=O)c2ccc(N3CCN(Cc4ccccc4-c4ccc(Cl)cc4)CC3)cc2)cc1[N+](=O)[O-] | 4.81% |
| NCc1c[nH]c(=S)n1[C@H]1CCc2c(F)cc(F)cc2C1 | 34.2% |
| C[C@@H]1CCO[C@H]2Cn3cc(C(=O)NCc4ccc(F)cc4F)c(=O)c(O)c3C(=O)N12 | 12.5% |
| O=C(c1ccc(C(=O)N2CCC(N3CCCC3)CC2)c(Nc2ccccc2)c1)N1CCC(N2CCCC2)CC1 | 113% |
| C=C1c2cccc(O)c2C(O)=C2C(=O)[C@@]3(O)C(O)=C(C(N)=O)C(=O)[C@@H](N(C)C)[C@@H]3[C@@H](O)[C@H]12 | 94.6% |
| CC1C(=O)OC2C(O)C34C5CC(C(C)(C)C)C36C(OC(=O)C6O)OC4(C(=O)O5)C12O (stereo not given) | 16.8% |
| CC(C)=CCCC(C)=CCCC(C)=CCCC(C)=CCCC(C)=CCCC(C)=CCCC(C)=CCCC(C)=CCCC(C)=CCO | 121% |

| Structure (SMILES) | viability (% of control) |
| --- | --- |
| C[C@]12C=CC(=O)C=C1CC[C@@H]1[C@@H]2[C@@H](O)C[C@@]2(C)[C@@H]1CC[C@]2(O)C(=O)CO | 14.3% |
| CCn1c(-c2nonc2N)nc2cncc(CNC3CCNCC3)c21 | 56.5% |
| O=C1NC(=O)C(c2cnc3ccccn23)=C1c1cn2c3c(cccc13)CN(C(=O)N1CCOCC1)CC2 | 24.4% |
| N[C@@H](CC(=O)N1CCn2c(nnc2C(F)(F)F)C1)Cc1cc(F)c(F)cc1F | 111% |
| CCNC(=O)CCCC=CC[C@@H]1[C@H](C=CC(O)CCc2ccccc2)[C@@H](O)C[C@@H]1O (stereo not given in full) | 21% |
| COc1nccc(-c2c(-c3ccc(F)cc3)ncn2C2CCNCC2)n1 | 73.4% |
| COc1cc(N2CCN(C)CC2)ccc1Nc1nc(N)c(C(=O)c2c(Cl)cccc2Cl)s1 | 49.7% |
| CNC(=O)c1c(-c2ccc(F)cc2)oc2cc(N(CCO)S(C)(=O)=O)c(C3CC3)cc12 | 8.15% |
| CC[C@H]1OC(=O)[C@H](C)[C@@H](O[C@H]2C[C@@](C)(OC)[C@@H](O)[C@H](C)O2)[C@H](C)[C@@H](O[C@@H]2O[C@H](C)C[C@H](N(C)C)[C@H]2O)[C@](C)(O)C[C@H](C)C(=NOCOCCOC)[C@H](C)[C@@H](O)[C@]1(C)O | 113% |
| CN1CCN(c2ncc(-c3cc(Cl)cc(Cl)c3Cl)c(N)n2)CC1 | 22.1% |
| Nc1nc(Cl)nc2c1ncn2[C@@H]1O[C@H](CO)[C@@H](O)[C@H]1F | 13.2% |
| c1ccc(CNc2nc(N3CCOc4ccccc43)nc3c2CCCC3)cc1 | 95.6% |
| CC1(C)CC(=O)c2c(C(F)(F)F)nn(-c3ccc(C(N)=O)c(NC4CCC(O)CC4)c3)c2C1 (stereo not given) | 13.5% |
| COc1ccc(-c2cc3nccn3c(Nc3ncccc3C(N)=O)n2)cc1OC | 26.1% |
| Fc1ccc(C(c2ccc(F)cc2)N2CCN(CC=Cc3ccccc3)CC2)cc1 | 30.9% |
| Nc1[nH]nc2nnc(-c3c(-c4ccccc4)nn4ccccc34)cc12 | 6.85% |
| CC(C)(CO)[C@@H](O)C(=O)NCCC(=O)O | 107% |
| O=C1NC(=O)C(=Cc2ccc(-c3ccc(F)cc3O)o2)S1 | 92.1% |
| CN1CCN2c3ncccc3Cc3ccccc3C2C1 (stereo not given) | 112% |
| CC(C)c1onc(-c2c(Cl)cccc2Cl)c1COc1ccc(C=Cc2cccc(C(=O)O)c2)c(Cl)c1 | 107% |
